# Measurements published in PMC11062922 (Nature Chemical Biology, 2023).
# Tests used:
# Parameters in all cases: species or system human, MV4-11 + K-562 + COLO205 + SK-N-BE2 + OVCAR-8
# [1] = test system: ADCK1; conditions: read-out: apparent Kd; compound concentrations: 100 nM and 1000 nM (sheet 'Samples'), CATDS: 1.95230654661257E-2; n = 1
# [2] = test system: AKT1; conditions: read-out: apparent Kd; compound concentrations: 100 nM and 1000 nM (sheet 'Samples'), CATDS: 2.9179929134034902E-2; n = 1
# [3] = test system: AKT2; conditions: read-out: apparent Kd; compound concentrations: 100 nM and 1000 nM (sheet 'Samples'), CATDS: 2.7091450445171202E-2; n = 1
# [4] = test system: CDC42BPA; conditions: read-out: apparent Kd; compound concentrations: 100 nM and 1000 nM (sheet 'Samples'), CATDS: 1.9780691565578001E-2; n = 1
# [5] = test system: CDC42BPB; conditions: read-out: apparent Kd; compound concentrations: 100 nM and 1000 nM (sheet 'Samples'), CATDS: 1.71408665149138E-2; n = 1
# [6] = test system: CDK17; conditions: read-out: apparent Kd; compound concentrations: 100 nM and 1000 nM (sheet 'Samples'), CATDS: 1.7217162863952602E-2; n = 1
# [7] = test system: CIT; conditions: read-out: apparent Kd; compound concentrations: 100 nM and 1000 nM (sheet 'Samples'), CATDS: 2.24347173261998E-2; n = 1
# [8] = test system: GSK3A; conditions: read-out: apparent Kd; compound concentrations: 100 nM and 1000 nM (sheet 'Samples'), CATDS: 4.2719516683869502E-2; n = 1
# [9] = test system: GSK3B; conditions: read-out: apparent Kd; compound concentrations: 100 nM and 1000 nM (sheet 'Samples'), CATDS: 3.83672032367414E-2; n = 1
# [10] = test system: IKBKE; conditions: read-out: apparent Kd; compound concentrations: 100 nM and 1000 nM (sheet 'Samples'), CATDS: 1.7325644717854999E-2; n = 1
# [11] = test system: IRAK3; conditions: read-out: apparent Kd; compound concentrations: 100 nM and 1000 nM (sheet 'Samples'), CATDS: 2.0418472541538401E-2; n = 1
# [12] = test system: JAK2; conditions: read-out: apparent Kd; compound concentrations: 100 nM and 1000 nM (sheet 'Samples'), CATDS: 0.192481748469752; n = 1
# [13] = test system: LATS1; conditions: read-out: apparent Kd; compound concentrations: 100 nM and 1000 nM (sheet 'Samples'), CATDS: 3.9734792534973799E-2; n = 1
# [14] = test system: MARK2; conditions: read-out: apparent Kd; compound concentrations: 100 nM and 1000 nM (sheet 'Samples'), CATDS: 2.5049968914142899E-2; n = 1
# [15] = test system: MARK3; conditions: read-out: apparent Kd; compound concentrations: 100 nM and 1000 nM (sheet 'Samples'), CATDS: 2.50648330516796E-2; n = 1
# [16] = test system: MARK4; conditions: read-out: apparent Kd; compound concentrations: 100 nM and 1000 nM (sheet 'Samples'), CATDS: 2.22913749693762E-2; n = 1
# [17] = test system: MTOR; conditions: read-out: apparent Kd; compound concentrations: 100 nM and 1000 nM (sheet 'Samples'), CATDS: 2.8143895354302499E-2; n = 1
# [18] = test system: PAK4; conditions: read-out: apparent Kd; compound concentrations: 100 nM and 1000 nM (sheet 'Samples'), CATDS: 7.9705302542388501E-2; n = 1
# [19] = test system: PAK6; conditions: read-out: apparent Kd; compound concentrations: 100 nM and 1000 nM (sheet 'Samples'), CATDS: 0.106835733020908; n = 1
# [20] = test system: PI4KB; conditions: read-out: apparent Kd; compound concentrations: 100 nM and 1000 nM (sheet 'Samples'), CATDS: 2.3618528560732301E-2; n = 1
# [21] = test system: PIK3CA; conditions: read-out: apparent Kd; compound concentrations: 100 nM and 1000 nM (sheet 'Samples'), CATDS: 5.0539059632895601E-2; n = 1
# [22] = test system: PIK3CD; conditions: read-out: apparent Kd; compound concentrations: 100 nM and 1000 nM (sheet 'Samples'), CATDS: 6.1879573349501601E-2; n = 1
# [23] = test system: PIM2; conditions: read-out: apparent Kd; compound concentrations: 100 nM and 1000 nM (sheet 'Samples'), CATDS: 1.8579492636517099E-2; n = 1
# [24] = test system: PKN1; conditions: read-out: apparent Kd; compound concentrations: 100 nM and 1000 nM (sheet 'Samples'), CATDS: 3.3974214988559501E-2; n = 1
# [25] = test system: PKN2; conditions: read-out: apparent Kd; compound concentrations: 100 nM and 1000 nM (sheet 'Samples'), CATDS: 1.8056964738192099E-2; n = 1
# [26] = test system: PKN3; conditions: read-out: apparent Kd; compound concentrations: 100 nM and 1000 nM (sheet 'Samples'), CATDS: 6.5050017907180402E-2; n = 1
# [27] = test system: PRKACA; conditions: read-out: apparent Kd; compound concentrations: 100 nM and 1000 nM (sheet 'Samples'), CATDS: 2.14323323603763E-2; n = 1
# [28] = test system: PRKACB; conditions: read-out: apparent Kd; compound concentrations: 100 nM and 1000 nM (sheet 'Samples'), CATDS: 2.3381704422051099E-2; n = 1
# [29] = test system: PRKACG; conditions: read-out: apparent Kd; compound concentrations: 100 nM and 1000 nM (sheet 'Samples'), CATDS: 2.46536070948064E-2; n = 1
# [30] = test system: PRKAG1; conditions: read-out: apparent Kd; compound concentrations: 100 nM and 1000 nM (sheet 'Samples'), CATDS: 2.0047926729344401E-2; n = 1
# [31] = test system: PRKCD; conditions: read-out: apparent Kd; compound concentrations: 100 nM and 1000 nM (sheet 'Samples'), CATDS: 1.7220600193925E-2; n = 1
# [32] = test system: PRKG1; conditions: read-out: apparent Kd; compound concentrations: 100 nM and 1000 nM (sheet 'Samples'), CATDS: 2.2056800835646401E-2; n = 1
# [33] = test system: PRKX;PRKY; conditions: read-out: apparent Kd; compound concentrations: 100 nM and 1000 nM (sheet 'Samples'), CATDS: 5.5547171780811498E-2; n = 1
# [34] = test system: ROCK2; conditions: read-out: apparent Kd; compound concentrations: 100 nM and 1000 nM (sheet 'Samples'), CATDS: 2.36815478984151E-2; n = 1
# [35] = test system: RPS6KA4; conditions: read-out: apparent Kd; compound concentrations: 100 nM and 1000 nM (sheet 'Samples'), CATDS: 1.94570911667616E-2; n = 1
# [36] = test system: RPS6KA5; conditions: read-out: apparent Kd; compound concentrations: 100 nM and 1000 nM (sheet 'Samples'), CATDS: 1.9053083137800499E-2; n = 1
# [37] = test system: RPS6KB1; conditions: read-out: apparent Kd; compound concentrations: 100 nM and 1000 nM (sheet 'Samples'), CATDS: 1.8709076421106301E-2; n = 1
# [38] = test system: STK16; conditions: read-out: apparent Kd; compound concentrations: 100 nM and 1000 nM (sheet 'Samples'), CATDS: 1.87060817181595E-2; n = 1
# [39] = test system: TAOK2; conditions: read-out: apparent Kd; compound concentrations: 100 nM and 1000 nM (sheet 'Samples'), CATDS: 1.8592761990064401E-2; n = 1
# [40] = test system: TGFBR1; conditions: read-out: apparent Kd; compound concentrations: 100 nM and 1000 nM (sheet 'Samples'), CATDS: 1.75354561240674E-2; n = 1
compound,measurement,setting,value
CCn1c(-c2nonc2N)nc2c(C#CC(C)(C)O)ncc(OCC3CCNCC3)c21.O=C(O)C(F)(F)F [GSK554170A],potency estimated from few doses,[1],1500 nM
same,potency estimated from few doses,[2],520 nM
same,potency estimated from few doses,[3],616 nM
same,potency estimated from few doses,[4],1440 nM
same,potency estimated from few doses,[5],2430 nM
same,potency estimated from few doses,[6],2390 nM
same,potency estimated from few doses,[7],993 nM
same,potency estimated from few doses,[8],240 nM
same,potency estimated from few doses,[9],295 nM
same,potency estimated from few doses,[10],2320 nM
same,potency estimated from few doses,[11],1310 nM
same,potency estimated from few doses,[12],25.1 nM
same,potency estimated from few doses,[13],275 nM
same,potency estimated from few doses,[14],744 nM
same,potency estimated from few doses,[15],743 nM
same,potency estimated from few doses,[16],1010 nM
same,potency estimated from few doses,[17],564 nM
same,potency estimated from few doses,[18],84.6 nM
same,potency estimated from few doses,[19],55.1 nM
same,potency estimated from few doses,[20],865 nM
same,potency estimated from few doses,[21],178 nM
same,potency estimated from few doses,[22],126 nM
same,potency estimated from few doses,[23],1780 nM
same,potency estimated from few doses,[24],375 nM
same,potency estimated from few doses,[25],1980 nM
same,potency estimated from few doses,[26],116 nM
same,potency estimated from few doses,[27],1130 nM
same,potency estimated from few doses,[28],888 nM
same,potency estimated from few doses,[29],775 nM
same,potency estimated from few doses,[30],1380 nM
same,potency estimated from few doses,[31],2380 nM
same,potency estimated from few doses,[32],1040 nM
same,potency estimated from few doses,[33],151 nM
same,potency estimated from few doses,[34],859 nM
same,potency estimated from few doses,[35],1520 nM
same,potency estimated from few doses,[36],1630 nM
same,potency estimated from few doses,[37],1740 nM
same,potency estimated from few doses,[38],1740 nM
same,potency estimated from few doses,[39],1780 nM
same,potency estimated from few doses,[40],2210 nM
